Data from the supplement of paper PMC11732987, “Enantioselective OTUD7B fragment discovery through chemoproteomics screening and high-throughput optimisation” (Communications Chemistry, 2025).
Unmarked numbers belong to inactive results.

What was measured:
Assay in all cases: log2 ratio of Biotin-Ahx-Ub-VS probe labelling (fragment/DMSO); higher = less target engagement (more negative = stronger competition), active = hit call of the paper (q ≤ 0.05, log2 ratio ≤ -1)
Details in all cases: compound concentration: 200 uM; treatment time: 3 h
[1] = target: USP9X (UniProt Q93008)
Chain of USP9X (Q93008 whole entry, the tested form may be a part): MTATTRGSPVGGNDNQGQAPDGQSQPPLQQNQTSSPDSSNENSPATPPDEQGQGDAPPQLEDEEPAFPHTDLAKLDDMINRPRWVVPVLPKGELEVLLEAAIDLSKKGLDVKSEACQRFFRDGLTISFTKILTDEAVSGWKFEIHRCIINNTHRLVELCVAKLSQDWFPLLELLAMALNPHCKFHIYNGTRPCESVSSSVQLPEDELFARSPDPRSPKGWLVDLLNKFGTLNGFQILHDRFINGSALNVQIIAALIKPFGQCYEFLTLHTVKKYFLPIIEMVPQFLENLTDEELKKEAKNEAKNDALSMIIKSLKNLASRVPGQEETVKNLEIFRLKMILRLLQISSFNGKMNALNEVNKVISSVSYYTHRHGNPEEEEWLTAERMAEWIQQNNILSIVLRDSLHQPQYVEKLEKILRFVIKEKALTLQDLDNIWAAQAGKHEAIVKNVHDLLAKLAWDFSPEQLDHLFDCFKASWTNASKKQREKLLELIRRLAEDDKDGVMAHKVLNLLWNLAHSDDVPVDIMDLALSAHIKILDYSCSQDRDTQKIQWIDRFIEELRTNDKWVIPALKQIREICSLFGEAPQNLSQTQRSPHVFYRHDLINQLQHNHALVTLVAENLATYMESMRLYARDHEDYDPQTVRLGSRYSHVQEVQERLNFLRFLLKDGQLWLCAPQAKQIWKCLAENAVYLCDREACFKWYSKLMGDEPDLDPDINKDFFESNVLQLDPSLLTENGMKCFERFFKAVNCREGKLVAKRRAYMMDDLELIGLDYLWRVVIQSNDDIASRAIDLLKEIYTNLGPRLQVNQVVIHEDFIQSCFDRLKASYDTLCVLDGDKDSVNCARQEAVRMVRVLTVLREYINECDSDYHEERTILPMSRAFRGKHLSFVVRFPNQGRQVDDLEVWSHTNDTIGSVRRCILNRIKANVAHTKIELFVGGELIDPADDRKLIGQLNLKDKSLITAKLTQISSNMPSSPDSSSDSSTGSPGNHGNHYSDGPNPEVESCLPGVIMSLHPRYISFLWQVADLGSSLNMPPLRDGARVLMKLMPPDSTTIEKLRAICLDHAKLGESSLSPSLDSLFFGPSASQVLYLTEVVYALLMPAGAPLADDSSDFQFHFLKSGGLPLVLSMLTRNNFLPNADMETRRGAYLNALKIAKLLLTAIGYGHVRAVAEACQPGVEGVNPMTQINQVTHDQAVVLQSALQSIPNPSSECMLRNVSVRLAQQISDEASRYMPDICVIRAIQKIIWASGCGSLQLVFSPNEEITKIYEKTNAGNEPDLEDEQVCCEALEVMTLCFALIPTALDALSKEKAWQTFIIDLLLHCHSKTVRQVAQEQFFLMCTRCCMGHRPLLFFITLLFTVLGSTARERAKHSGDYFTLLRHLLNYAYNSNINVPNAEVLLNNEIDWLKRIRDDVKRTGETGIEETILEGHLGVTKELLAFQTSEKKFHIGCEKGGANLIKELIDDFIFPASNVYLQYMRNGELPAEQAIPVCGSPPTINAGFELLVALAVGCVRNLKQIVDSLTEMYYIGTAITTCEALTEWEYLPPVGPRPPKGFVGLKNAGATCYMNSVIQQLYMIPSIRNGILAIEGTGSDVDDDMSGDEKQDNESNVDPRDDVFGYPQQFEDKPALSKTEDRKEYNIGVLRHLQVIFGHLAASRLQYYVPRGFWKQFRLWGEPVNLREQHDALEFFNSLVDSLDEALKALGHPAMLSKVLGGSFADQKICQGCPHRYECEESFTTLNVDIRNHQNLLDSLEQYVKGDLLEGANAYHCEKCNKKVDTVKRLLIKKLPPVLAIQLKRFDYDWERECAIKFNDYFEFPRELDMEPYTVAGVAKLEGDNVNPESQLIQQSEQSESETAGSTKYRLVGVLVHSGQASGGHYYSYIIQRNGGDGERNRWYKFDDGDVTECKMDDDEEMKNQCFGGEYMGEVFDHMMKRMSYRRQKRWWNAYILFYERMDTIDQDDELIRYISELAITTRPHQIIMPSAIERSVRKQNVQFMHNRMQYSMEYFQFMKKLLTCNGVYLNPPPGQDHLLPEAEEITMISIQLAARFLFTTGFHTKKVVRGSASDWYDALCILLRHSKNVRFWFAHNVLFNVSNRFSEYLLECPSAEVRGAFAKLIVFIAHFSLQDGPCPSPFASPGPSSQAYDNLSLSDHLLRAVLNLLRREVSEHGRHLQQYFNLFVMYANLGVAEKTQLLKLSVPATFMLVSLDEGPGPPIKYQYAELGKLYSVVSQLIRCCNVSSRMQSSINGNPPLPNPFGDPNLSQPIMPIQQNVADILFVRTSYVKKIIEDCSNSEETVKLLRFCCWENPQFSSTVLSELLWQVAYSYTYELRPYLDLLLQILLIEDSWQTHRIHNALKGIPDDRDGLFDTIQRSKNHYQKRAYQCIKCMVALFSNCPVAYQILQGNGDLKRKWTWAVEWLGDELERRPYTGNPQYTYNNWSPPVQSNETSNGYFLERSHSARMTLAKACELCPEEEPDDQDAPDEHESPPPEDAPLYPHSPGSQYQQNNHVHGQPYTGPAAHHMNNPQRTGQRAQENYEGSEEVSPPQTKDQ
Summary of the method: (§1)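 In triplicate, 495 µg of HEK293T lysate per sample was incubated with fragment at 200 µM or vehicle for 3 h. Biotin-Ahx-Ub-VS was then added to 0.5 µM final for 1 h, and labelled DUBs were captured with NeutrAvidin, digested with LysC and trypsin, and measured by diaPASEF LC-MS/MS. Data are average log2 fragment/vehicle ratios by unpaired t-test from global-median-normalised Spectronaut label-free quantities, restricted to proteins with ≥2 unique peptides.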

[2] = target: UniProt O00487
Chain of UniProt O00487 (O00487 whole entry): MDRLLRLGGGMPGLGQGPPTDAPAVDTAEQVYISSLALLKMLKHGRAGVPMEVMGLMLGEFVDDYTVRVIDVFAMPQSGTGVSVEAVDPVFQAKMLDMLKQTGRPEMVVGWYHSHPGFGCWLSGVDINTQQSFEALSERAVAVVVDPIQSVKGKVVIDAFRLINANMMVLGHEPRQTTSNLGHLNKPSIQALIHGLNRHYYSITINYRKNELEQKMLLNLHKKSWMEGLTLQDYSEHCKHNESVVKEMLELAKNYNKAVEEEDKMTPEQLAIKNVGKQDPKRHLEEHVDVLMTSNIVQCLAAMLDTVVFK
Summary of the method: as §1

[3] = target: UniProt O00507
Summary of the method: as §1

[4] = target: UniProt P51784
Chain of UniProt P51784 (P51784 whole entry): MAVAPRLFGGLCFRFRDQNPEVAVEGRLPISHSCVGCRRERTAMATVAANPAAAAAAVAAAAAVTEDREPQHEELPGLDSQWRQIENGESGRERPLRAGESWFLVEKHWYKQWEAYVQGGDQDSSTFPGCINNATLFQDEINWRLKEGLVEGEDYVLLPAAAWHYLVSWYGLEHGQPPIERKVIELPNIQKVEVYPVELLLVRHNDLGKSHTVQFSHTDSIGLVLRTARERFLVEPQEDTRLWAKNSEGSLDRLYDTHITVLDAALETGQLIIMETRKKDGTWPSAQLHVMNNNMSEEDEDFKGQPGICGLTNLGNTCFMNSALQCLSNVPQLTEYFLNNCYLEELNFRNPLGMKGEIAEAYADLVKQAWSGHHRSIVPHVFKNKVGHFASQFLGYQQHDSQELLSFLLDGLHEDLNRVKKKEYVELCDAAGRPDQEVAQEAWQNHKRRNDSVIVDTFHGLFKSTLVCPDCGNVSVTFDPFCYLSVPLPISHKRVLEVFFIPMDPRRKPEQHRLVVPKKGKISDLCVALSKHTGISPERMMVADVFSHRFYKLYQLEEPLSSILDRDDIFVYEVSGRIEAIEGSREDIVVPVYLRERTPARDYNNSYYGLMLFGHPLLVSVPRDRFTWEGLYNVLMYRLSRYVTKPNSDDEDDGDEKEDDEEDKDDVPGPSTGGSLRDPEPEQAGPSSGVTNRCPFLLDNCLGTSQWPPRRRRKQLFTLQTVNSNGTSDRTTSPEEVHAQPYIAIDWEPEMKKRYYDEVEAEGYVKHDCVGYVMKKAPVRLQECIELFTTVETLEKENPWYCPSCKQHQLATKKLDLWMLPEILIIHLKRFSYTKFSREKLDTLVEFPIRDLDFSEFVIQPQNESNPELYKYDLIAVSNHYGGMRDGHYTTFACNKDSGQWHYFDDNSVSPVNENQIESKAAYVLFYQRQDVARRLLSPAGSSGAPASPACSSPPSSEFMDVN
Summary of the method: as §1

[5] = target: T1, UniProt Q5T2D3
T1 sequence (whole entry): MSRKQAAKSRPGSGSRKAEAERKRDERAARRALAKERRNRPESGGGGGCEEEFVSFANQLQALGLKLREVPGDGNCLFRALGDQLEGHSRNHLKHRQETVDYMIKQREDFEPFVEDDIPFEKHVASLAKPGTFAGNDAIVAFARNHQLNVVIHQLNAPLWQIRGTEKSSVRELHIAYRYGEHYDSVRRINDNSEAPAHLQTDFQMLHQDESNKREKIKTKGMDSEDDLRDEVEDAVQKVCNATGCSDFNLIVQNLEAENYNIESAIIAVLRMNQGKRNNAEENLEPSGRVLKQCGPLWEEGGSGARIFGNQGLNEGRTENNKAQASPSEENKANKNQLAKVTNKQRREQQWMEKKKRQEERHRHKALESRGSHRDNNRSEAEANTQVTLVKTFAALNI
Summary of the method: as §1

[6] = target: T2, UniProt Q8TE49
T2 sequence (whole entry): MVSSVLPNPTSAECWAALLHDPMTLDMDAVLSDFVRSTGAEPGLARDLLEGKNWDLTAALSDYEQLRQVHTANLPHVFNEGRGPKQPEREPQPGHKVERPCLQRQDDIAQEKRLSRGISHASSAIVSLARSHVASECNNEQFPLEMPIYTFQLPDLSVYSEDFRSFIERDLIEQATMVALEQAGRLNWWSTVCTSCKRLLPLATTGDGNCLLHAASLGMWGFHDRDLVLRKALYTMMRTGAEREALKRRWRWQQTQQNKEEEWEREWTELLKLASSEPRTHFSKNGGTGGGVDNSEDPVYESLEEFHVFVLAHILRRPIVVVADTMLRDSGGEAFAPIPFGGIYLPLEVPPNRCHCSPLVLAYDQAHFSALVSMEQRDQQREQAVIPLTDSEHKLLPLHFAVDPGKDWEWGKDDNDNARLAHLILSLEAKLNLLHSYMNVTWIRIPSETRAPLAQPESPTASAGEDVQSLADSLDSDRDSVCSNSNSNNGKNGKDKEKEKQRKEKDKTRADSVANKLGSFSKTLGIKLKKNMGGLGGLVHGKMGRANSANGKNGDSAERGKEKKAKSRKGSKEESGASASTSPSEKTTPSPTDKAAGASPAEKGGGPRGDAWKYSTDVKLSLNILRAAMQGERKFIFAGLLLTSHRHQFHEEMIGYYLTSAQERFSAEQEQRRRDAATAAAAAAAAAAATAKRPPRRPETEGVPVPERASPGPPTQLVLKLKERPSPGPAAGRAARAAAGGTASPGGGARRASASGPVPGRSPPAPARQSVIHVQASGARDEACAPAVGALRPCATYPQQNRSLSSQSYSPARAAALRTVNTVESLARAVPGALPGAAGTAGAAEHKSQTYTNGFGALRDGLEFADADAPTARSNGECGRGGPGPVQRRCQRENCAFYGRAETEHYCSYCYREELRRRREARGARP
Summary of the method: as §1

[7] = target: T3, UniProt Q9P2H5
T3 sequence (whole entry): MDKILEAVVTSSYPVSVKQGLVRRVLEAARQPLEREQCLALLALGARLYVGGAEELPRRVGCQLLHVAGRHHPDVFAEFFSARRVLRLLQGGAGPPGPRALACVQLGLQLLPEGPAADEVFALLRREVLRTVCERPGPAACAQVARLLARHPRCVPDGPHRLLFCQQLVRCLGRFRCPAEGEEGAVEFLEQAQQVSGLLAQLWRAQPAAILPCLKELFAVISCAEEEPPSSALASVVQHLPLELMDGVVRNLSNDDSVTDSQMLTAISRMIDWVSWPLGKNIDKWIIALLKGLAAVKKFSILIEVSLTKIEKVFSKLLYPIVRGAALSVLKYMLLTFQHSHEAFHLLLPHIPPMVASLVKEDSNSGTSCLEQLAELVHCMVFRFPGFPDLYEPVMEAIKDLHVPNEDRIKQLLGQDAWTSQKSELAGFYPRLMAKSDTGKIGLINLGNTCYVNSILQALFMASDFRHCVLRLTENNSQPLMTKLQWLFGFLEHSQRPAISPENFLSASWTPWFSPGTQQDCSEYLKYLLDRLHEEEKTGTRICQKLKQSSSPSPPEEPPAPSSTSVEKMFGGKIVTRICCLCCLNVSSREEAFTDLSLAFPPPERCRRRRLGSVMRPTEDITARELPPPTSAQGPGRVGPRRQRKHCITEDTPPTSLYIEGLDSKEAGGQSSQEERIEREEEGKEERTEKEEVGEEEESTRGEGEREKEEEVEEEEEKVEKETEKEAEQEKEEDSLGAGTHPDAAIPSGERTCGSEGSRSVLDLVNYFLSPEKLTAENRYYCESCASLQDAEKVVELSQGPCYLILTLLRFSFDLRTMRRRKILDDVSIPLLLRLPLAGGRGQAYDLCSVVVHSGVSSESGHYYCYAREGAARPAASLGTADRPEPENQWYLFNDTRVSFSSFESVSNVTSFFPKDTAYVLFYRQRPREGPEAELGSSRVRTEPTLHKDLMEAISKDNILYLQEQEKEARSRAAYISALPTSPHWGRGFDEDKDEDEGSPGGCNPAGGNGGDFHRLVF
Summary of the method: as §1

[8] = target: T4, UniProt Q9UGI0
T4 sequence (whole entry): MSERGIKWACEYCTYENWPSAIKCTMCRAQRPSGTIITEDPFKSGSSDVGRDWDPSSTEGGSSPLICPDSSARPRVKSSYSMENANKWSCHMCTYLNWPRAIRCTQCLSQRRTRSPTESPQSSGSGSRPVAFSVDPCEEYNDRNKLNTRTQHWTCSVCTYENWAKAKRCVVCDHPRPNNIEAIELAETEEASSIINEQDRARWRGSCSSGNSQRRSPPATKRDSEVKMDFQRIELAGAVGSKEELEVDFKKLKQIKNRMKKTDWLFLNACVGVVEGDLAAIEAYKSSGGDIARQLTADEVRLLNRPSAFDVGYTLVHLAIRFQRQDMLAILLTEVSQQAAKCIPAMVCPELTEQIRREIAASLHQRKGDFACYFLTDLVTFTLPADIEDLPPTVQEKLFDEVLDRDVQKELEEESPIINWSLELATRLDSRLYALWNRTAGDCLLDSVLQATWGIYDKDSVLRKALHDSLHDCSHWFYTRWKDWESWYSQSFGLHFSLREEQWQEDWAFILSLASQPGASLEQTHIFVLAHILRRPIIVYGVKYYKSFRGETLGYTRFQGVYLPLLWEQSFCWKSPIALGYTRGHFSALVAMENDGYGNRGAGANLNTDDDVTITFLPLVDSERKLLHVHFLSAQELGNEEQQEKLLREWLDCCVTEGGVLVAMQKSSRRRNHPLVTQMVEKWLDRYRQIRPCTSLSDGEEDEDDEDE
Summary of the method: as §1

[9] = target: T5, YOD1 (UniProt Q5VVQ6)
T5 sequence (whole entry): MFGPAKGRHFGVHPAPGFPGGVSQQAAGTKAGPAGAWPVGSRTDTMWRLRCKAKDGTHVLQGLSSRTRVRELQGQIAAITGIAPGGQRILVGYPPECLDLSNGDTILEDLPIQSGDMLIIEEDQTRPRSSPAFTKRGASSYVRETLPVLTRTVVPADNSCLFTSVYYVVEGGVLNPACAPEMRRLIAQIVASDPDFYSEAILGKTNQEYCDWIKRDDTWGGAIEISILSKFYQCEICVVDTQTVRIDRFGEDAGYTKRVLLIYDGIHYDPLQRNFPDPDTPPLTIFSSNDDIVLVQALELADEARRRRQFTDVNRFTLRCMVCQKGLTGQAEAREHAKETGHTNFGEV
Summary of the method: as §1

Cc1noc(C)c1CNC(=O)CCl
log2 ratio of Biotin-Ahx-Ub-VS probe labelling [1]: -0.717 | log2 ratio of Biotin-Ahx-Ub-VS probe labelling [2]: -0.395 | log2 ratio of Biotin-Ahx-Ub-VS probe labelling [3]: -0.346 | log2 ratio of Biotin-Ahx-Ub-VS probe labelling [4]: -0.582 | log2 ratio of Biotin-Ahx-Ub-VS probe labelling [5]: -0.715 | log2 ratio of Biotin-Ahx-Ub-VS probe labelling [6]: -1.28 (active) | log2 ratio of Biotin-Ahx-Ub-VS probe labelling [7]: -0.835 | log2 ratio of Biotin-Ahx-Ub-VS probe labelling [8]: -1.01 (active) | log2 ratio of Biotin-Ahx-Ub-VS probe labelling [9]: -0.752
